In PubChem BioAssay AID624167 (Sanford-Burnham Center for Chemical Genomics, 2012):

Experiment: Peg3 promoter luciferase inhibitors, potency, dose response, cell-based, HeLa, CREF/GAPDH counter-screen panel (AID 624167)
Settings: CREF/GAPDH counter-screens; run 2, dose range 1, at 100 µM (top of the series)
`CCC(=O)NC(c1ccc(C)cc1)c1ccc2cccnc2c1O` (stereo not drawn) showed an inhibition of 53.6%. Work on `COc1ccc(C(NC(C)=O)c2ccc3cccnc3c2O)c(OC)c1` (stereo not drawn) yielded an inhibition of 0.125%. `CN(O)C(=S)c1ccccc1` showed an inhibition of 14.9%. `N=c1n(CC(=O)c2ccc([N+](=O)[O-])cc2)c2ccccc2n1Cc1ccc(Cl)cc1` showed an inhibition of 90.8%. For `COc1ccc2c(c1)c(=Cc1ccc(N(C)C)cc1)c1cc(-c3ccccc3)[n+](C)n12`, the inhibition was 99.9%. `CCSc1nc2ccccc2n1C(=O)/C=C\c1ccc(OC)c(OC)c1` gave an inhibition of 81.2%. In the case of `COCCCNC(=O)c1ccc(Cn2c(=O)c3ccccc3n(Cc3ccccc3C#N)c2=O)cc1`, the inhibition is reported as 25.1%. `CCCn1nc(C(=O)Nc2nc(-c3ccccn3)cs2)c2ccccc2c1=O` showed an inhibition of 37.9%. `COc1cc(OC)c2cc(C(=O)N/N=C/c3ccccc3O)[nH]c2c1` showed an inhibition of 73.3%. Compound `Cc1oc(-c2ccc3c(c2)OCCO3)cc1C(=O)O` has an inhibition of 97.9%. For `O=c1cnnc(N/N=C/c2ccccn2)[nH]1`, the inhibition was 9.22%. `O=C(c1ccco1)N1CCN(C(c2ccccc2Cl)c2nnnn2Cc2cccs2)CC1` (stereo not drawn) showed an inhibition of 72.3%. In the case of `CC(=O)c1sc2c(c1OC(=O)c1ccc(Cl)cc1Cl)c(=O)n(-c1ccccc1)c(=S)n2-c1ccccc1`, the inhibition is reported as 79.3%. With `CN=c1sc2c(n1C)C(=O)c1ccccc1C2=O` the inhibition was 87.2%. `CC(C)CCCCCCCCCCCCC(=O)NCC(=O)NC1C(O)C(O)C(Nc2ncnc3nc[nH]c23)OC1C(O)CO` (stereo not drawn) showed an inhibition of 98.2%. Work on `COC1CC(C)C(OC)c2cc(O)cc(c2O)NC(=O)C(C)=CC=CC(C)C(OC(N)=O)C(C)=CC(C)C1OC` (stereo not drawn) yielded an inhibition of 84.8%. With `CC1=NOC(=O)/C1=C\c1ccc(-c2ccccc2Br)o1` the inhibition was 98.7%. For `Cc1cc(C(=O)Nc2cccc(C(=O)O)c2)oc1C`, the inhibition was 92.8%. For `CC(=O)c1cccc(-c2ccnc3c2CC(C(=O)Nc2cccc(NS(C)(=O)=O)c2)O3)c1` (stereo not drawn), the inhibition was 52%. In the case of `CCC(c1ccc(O)c(O)c1)C(CC)c1ccc(O)c(O)c1` (stereo not drawn), the inhibition is reported as 99.5%. `COc1ccc(Nc2ncnc3ccc(Br)cc23)c(OC)c1` showed an inhibition of 93.7%. With `COc1ccc(/C=C2\SC(=S)N(CCCC(=O)NNC(=O)c3ccccc3O)C2=O)cc1` the inhibition was 72.3%. In the case of `C(=N\Nc1ccc2ccccc2n1)/c1ccc2c(c1)OCCO2`, the inhibition is reported as 92%. Compound `O=C(NNC(=O)c1cccnc1SCc1cccc([N+](=O)[O-])c1)c1ccccn1` has an inhibition of -38.1%. Compound `CCCC(=O)NC(c1ccc(OC)cc1)c1ccc2cccnc2c1O` (stereo not drawn) has an inhibition of 69%. With `O=[N+]([O-])c1nn(-c2ccc3c(c2)OCCO3)n(O)c1=Nc1ccc(Cl)cc1` the inhibition was 80.8%. Work on `Cc1cc(NC(c2ccc(Cl)cc2)c2ccc3cccnc3c2O)no1` (stereo not drawn) yielded an inhibition of 55.8%. `O=C(Nc1ccccc1C(=O)Nc1nnc(C(F)(F)F)s1)c1ccccc1` showed an inhibition of 60.9%. For `NC(C(=O)O)C1ON=C(Cl)C1O` (stereo not drawn), the inhibition was 70.1%. With `CN1CCC2(CC1)N=C(c1ccc(F)cc1)C(=S)N2C(=O)c1ccc(C(C)(C)C)cc1` the inhibition was 97.8%. Compound `O=C(CCn1cnc(-c2ccccc2)c1-c1ccccc1)N/N=C/c1ccccc1O` has an inhibition of 55.9%. Compound `CC(=O)NC(c1ccc(Cl)cc1Cl)c1ccc2cccnc2c1O` (stereo not drawn) has an inhibition of 61.7%. Work on `Cc1cc(Br)ccc1NC(=O)CNC(=O)Cn1ncc(Cl)c(Cl)c1=O` yielded an inhibition of 98.9%.
